Reference: the supplement of paper PMC13380429

Test system: Vero E6 infected with SARS-CoV-2
Assay: inhibition of SARS-CoV-2 cytopathic effect; higher = more antiviral protection, active = above 15
Conditions: 48 h

Measured: inhibition of SARS-CoV-2 cytopathic effect

C[C@@H]1CCO[C@H]2Cn3cc(C(=O)NCc4ccc(F)cc4F)c(=O)c(O)c3C(=O)N12 [dolutegravir]
inactive: 1 nM -0.6% | 8.33 nM 1.42% | 100 nM 4% | 833.33 nM 1.93% | 10000 nM 4.1%

CCC(CC)COC(=O)[C@H](C)N[P@](=O)(OC[C@H]1O[C@@](C#N)(c2ccc3c(N)ncnn23)[C@H](O)[C@@H]1O)Oc1ccccc1 [Remdesivir]
inactive: 1 nM -0.54% | 8.33 nM 1.32% | 100 nM 1.51% | 833.33 nM 0.56% | 10000 nM 9.79%

CN(C)C(=S)SC(=S)N(C)C [tetramethylthiuram-monosulfide]
inactive: 1 nM -5.07% | 8.33 nM -6.29% | 100 nM -7.33% | 833.33 nM 11.9% | 10000 nM 10%

CCOc1ccc2nc(SCCN3CCOCC3)[nH]c2c1 [afobazole]
inactive: 1 nM 0.28% | 8.33 nM 0.47% | 100 nM -1.23% | 833.33 nM -0.04% | 10000 nM 1.56%

COc1ccc(Nc2ncnc3ccc(OC)cc23)cc1
inactive: 1 nM 4.07% | 8.33 nM 6.4% | 100 nM 6.26% | 833.33 nM 1.4% | 10000 nM -3.12%

CO[C@H]1CC[C@H](N2C(=O)CNc3ncc(-c4ccc(C(C)(C)O)nc4)nc32)CC1
inactive: 1 nM 0.96% | 8.33 nM -0.05% | 100 nM 0.58% | 833.33 nM -3.48% | 10000 nM -14.6%

c1ccc(NCc2ccc(CNc3ccccn3)cc2)nc1
inactive: 1 nM 0.1% | 8.33 nM 0.65% | 100 nM -3.43% | 833.33 nM -0.24% | 10000 nM -0.68%

CC[C@]12CCCN3CCc4c(n(c5ccccc45)[C@@](O)(C(=O)OC)C1)[C@@H]32 [vincamine]
inactive: 1 nM 0.28% | 8.33 nM 2.12% | 100 nM 0.98% | 833.33 nM -2.3% | 10000 nM -1.71%

NCC(O)(CS(=O)(=O)O)c1ccc(Cl)cc1 (stereo not given) [2-hydroxysaclofen]
inactive: 1 nM 0.19% | 8.33 nM 1.62% | 100 nM -0.08% | 833.33 nM 3.7% | 10000 nM 0.53%

O=C(O)CCc1c[nH]c2ccccc12
inactive: 1 nM 0.05% | 8.33 nM -0.38% | 100 nM -1.18% | 833.33 nM -0.72% | 10000 nM -0.06%

O=C(O)C(=O)Nc1cccc(-c2nnn[nH]2)c1 [acitazanolast]
inactive: 1 nM -1.24% | 8.33 nM -0.89% | 100 nM -0.76% | 833.33 nM -1.09% | 10000 nM -0.46%

O=C(c1ccc(OCCCc2c[nH]cn2)cc1)C1CC1 [ciproxifan]
inactive: 1 nM -1.13% | 8.33 nM -1.91% | 100 nM -1.12% | 833.33 nM 9.43% | 10000 nM 10.2%

COC(=O)N1CCN(Cc2cccc(NC(=O)Nc3ccc(C)nc3)c2F)CC1 [omecamtiv-mecarbil]
inactive: 1 nM -0.03% | 8.33 nM 0.93% | 100 nM -0.98% | 833.33 nM 0.86% | 10000 nM 3.03%

Nc1nccc(-c2c(-c3ccc(F)cc3)ncn2C2CCCCC2)n1
inactive: 1 nM 3.7% | 8.33 nM 3.92% | 100 nM -2.24% | 833.33 nM -0.2% | 10000 nM 1.35%

C[C@@H]1CN([C@H]2CC[C@](C#N)(c3ccc(F)cc3)CC2)CC[C@]1(C(=O)O)c1ccccc1 [levocabastine]
inactive: 1 nM 1.53% | 8.33 nM 0.57% | 100 nM -0.86% | 833.33 nM 1.81% | 10000 nM -0.71%

CN1[C@H]2C[C@H](OC(=O)[C@H](CO)c3ccccc3)C[C@@H]1[C@@H](O)C2 [anisodamine]
inactive: 1 nM 1.04% | 8.33 nM 2.56% | 100 nM 3.99% | 833.33 nM 5.76% | 10000 nM 3.66%

CC[C@H](NC(=O)c1c(C)c(-c2ccccc2)nc2ccccc12)c1ccccc1
inactive: 1 nM 1.87% | 8.33 nM 4.53% | 100 nM 5.18% | 833.33 nM 3.05% | 10000 nM -2.21%

C[C@@H]1CCN(C(=O)CC#N)C[C@@H]1N(C)c1ncnc2[nH]ccc12
inactive: 1 nM -0.74% | 8.33 nM 0.22% | 100 nM -0.47% | 833.33 nM -2.11% | 10000 nM -0.5%

COC(=O)c1cc(OC)c2c(c1-c1c(CO)cc(OC)c3c1OCO3)OCO2 [bicyclol]
inactive: 1 nM -2.07% | 8.33 nM 1.38% | 100 nM -0.88% | 833.33 nM -0.4% | 10000 nM -3.03%

N[C@@H]1CONC1=O [cycloserine-(D)]
inactive: 1 nM -2.12% | 8.33 nM -4.07% | 100 nM -2.78% | 833.33 nM -4.11% | 10000 nM -3.61%

Clc1ccc(CCCOCCCN2CCCCC2)cc1 [pitolisant]
inactive: 1 nM 1.67% | 8.33 nM 1.19% | 100 nM -1.62% | 833.33 nM -2.26% | 10000 nM -0.08%

CC(/C=C/C(=O)NO)=C\[C@@H](C)C(=O)c1ccc(N(C)C)cc1 [trichostatin-a]
inactive: 1 nM -3.04% | 8.33 nM -7.12% | 100 nM -16% | 833.33 nM -31% | 10000 nM -31.1%

CCCCCCN(CCCCCC)C(=O)Cc1c(-c2ccc(F)cc2)[nH]c2ccccc12
inactive: 1 nM 5.1% | 8.33 nM 3.61% | 100 nM 3.88% | 833.33 nM 0.72% | 10000 nM -4.49%

C=CCc1cc(OC)c(O)c(C(=O)NCCO)c1 [alibendol]
inactive: 1 nM -1.08% | 8.33 nM -1.21% | 100 nM -0.53% | 833.33 nM 1.71% | 10000 nM -2.2%

N=C(NCc1ccc(Cl)cc1)SCCCc1c[nH]cn1 [clobenpropit]
inactive: 1 nM 1.58% | 8.33 nM 1.91% | 100 nM 1.78% | 833.33 nM 1.78% | 10000 nM 0.31%

OC(c1cc(C(F)(F)F)nc2c(C(F)(F)F)cccc12)C1CCCCN1 (stereo not given) [mefloquine]
inactive: 1 nM -1.64% | 8.33 nM 0.59% | 100 nM -0.03% | 833.33 nM -3.31%
active: 10000 nM 73.3%

CN(C(=O)/C=C/c1ccoc1)[C@@H]1CC[C@@]2(O)[C@H]3Cc4ccc(O)c5c4[C@@]2(CCN3CC2CC2)[C@H]1O5 [nalfurafine]
inactive: 1 nM -5.32% | 8.33 nM -1.02% | 100 nM 0.43% | 833.33 nM -2.31% | 10000 nM -1.57%

CC(Cc1ccccc1)NCCC(c1ccccc1)c1ccccc1 (stereo not given) [prenylamine]
inactive: 1 nM 1.32% | 8.33 nM -1.92% | 100 nM -0.65% | 833.33 nM -1.29%
active: 10000 nM 23.1%

CCc1ccc(/C=C2/SC(=S)NC2=O)cc1
inactive: 1 nM -2.34% | 8.33 nM -6.5% | 100 nM -4.03% | 833.33 nM 3.21% | 10000 nM 1.11%

CC(C)c1ccc(C(=O)c2cccs2)c(SCCCCCCCCN(C)C)n1
active: 10000 nM 68.5%
inactive: 1 nM -1.33% | 8.33 nM 0.45% | 100 nM 2.39% | 833.33 nM 1.71%

CCCN1CC(NS(=O)(=O)N(CC)CC)CC2Cc3c(O)cccc3CC21 (stereo not given) [quinagolide]
inactive: 1 nM -1.57% | 8.33 nM -0.18% | 100 nM -0.29% | 833.33 nM -13.8% | 10000 nM -6.37%

Cc1ccc2c(=O)c3cccc(CC(=O)O)c3oc2c1C
inactive: 1 nM 4.48% | 8.33 nM 0.61% | 100 nM 1.92% | 833.33 nM -1.05% | 10000 nM 1.59%

O=C1NC(=O)c2cc(Nc3ccccc3)c(Nc3ccccc3)cc21
inactive: 1 nM -1.24% | 8.33 nM 1.7% | 100 nM -0.24% | 833.33 nM 0.41% | 10000 nM 1.85%

C[C@H]1c2cccc(O)c2C(=O)C2=C(O)[C@]3(O)C(=O)C(C(N)=O)=C(O)[C@@H](N(C)C)[C@@H]3[C@@H](O)[C@@H]21 [doxycycline]
inactive: 1 nM -1.68% | 8.33 nM -0.605% | 100 nM 0.42% | 833.33 nM 0.08% | 10000 nM -0.76%

C[C@H]1[C@@H](O)O[C@@H]2O[C@@]3(C)CC[C@H]4[C@H](C)CC[C@@H]1[C@@]24OO3
inactive: 1 nM 0.99% | 8.33 nM 1.14% | 100 nM 1.39% | 833.33 nM 1.43% | 10000 nM 0.11%

Clc1ccccc1C(c1ccccc1)(c1ccccc1)n1cccn1
inactive: 1 nM 2.55% | 8.33 nM 1.8% | 100 nM -0.74% | 833.33 nM 1.1% | 10000 nM 0.33%

CN1CCC(OC(c2ccccc2)c2ccccc2)CC1 [diphenylpyraline]
inactive: 1 nM 0.97% | 8.33 nM 0% | 100 nM 0% | 833.33 nM 0.39% | 10000 nM -1.64%

Nc1ncc(Cc2ccc(Br)cc2)s1
inactive: 1 nM -0.22% | 8.33 nM 1.1% | 100 nM 2.74% | 833.33 nM 2.26% | 10000 nM 2.73%

c1cc2c(c(N3CCNCC3)c1)OCCO2 [eltoprazine]
inactive: 1 nM 3.51% | 8.33 nM 2.36% | 100 nM 2.47% | 833.33 nM -1.11% | 10000 nM -4.55%

CCCCn1ccc(N2CCC(c3ccccc3)CC2)c(Cl)c1=O
inactive: 1 nM 1.82% | 8.33 nM 3.38% | 100 nM 1.99% | 833.33 nM 1.64% | 10000 nM -5.17%

C[C@H](Cc1ccc(OCC(=O)O)cc1)NC[C@H](O)c1cccc(Cl)c1
inactive: 1 nM -1% | 8.33 nM 0.79% | 100 nM 2.24% | 833.33 nM 0.59% | 10000 nM 0.72%
